Bioassay records as filed in PubChem.
CCHF vOTU inh-1 = blocks the CCHF virus ovarian tumor domain protease | CCHFV vOTU protease, Pep-AMC fluorescence | inhibition, % at 11.5 µM | 370,000 tested, 0.55% active | AID 651958
3CLpro inhibitor = SARS-CoV 3CLpro protease inhibition. P0C6X7. recombinant SARS-CoV 3CLpro, quenched FRET peptide cleavage. inhibition, % at 6 µM. 290,000 tested, 0.14% active; in the data active means inhibition above about 12%
DUSP3 inh = DUSP3 (human) phosphatase inhibition; P51452; recombinant VHR phosphatase, pNPP absorbance; inhibition, % at 13.3 µM; 290,000 tested, 0.52% active; AID 1654; in the data active means inhibition above about 50%
RecA splice inh = blocks M. tuberculosis RecA intein splicing; cell-free RecA intein splicing, fluorescence; 290,000 tested, 0.75% active; AID 2221; inhibition, % (concentration not given with the values); in the data active means inhibition above about 30%
Target sequence (P9WHJ3 whole entry, looked up, canonical isoform): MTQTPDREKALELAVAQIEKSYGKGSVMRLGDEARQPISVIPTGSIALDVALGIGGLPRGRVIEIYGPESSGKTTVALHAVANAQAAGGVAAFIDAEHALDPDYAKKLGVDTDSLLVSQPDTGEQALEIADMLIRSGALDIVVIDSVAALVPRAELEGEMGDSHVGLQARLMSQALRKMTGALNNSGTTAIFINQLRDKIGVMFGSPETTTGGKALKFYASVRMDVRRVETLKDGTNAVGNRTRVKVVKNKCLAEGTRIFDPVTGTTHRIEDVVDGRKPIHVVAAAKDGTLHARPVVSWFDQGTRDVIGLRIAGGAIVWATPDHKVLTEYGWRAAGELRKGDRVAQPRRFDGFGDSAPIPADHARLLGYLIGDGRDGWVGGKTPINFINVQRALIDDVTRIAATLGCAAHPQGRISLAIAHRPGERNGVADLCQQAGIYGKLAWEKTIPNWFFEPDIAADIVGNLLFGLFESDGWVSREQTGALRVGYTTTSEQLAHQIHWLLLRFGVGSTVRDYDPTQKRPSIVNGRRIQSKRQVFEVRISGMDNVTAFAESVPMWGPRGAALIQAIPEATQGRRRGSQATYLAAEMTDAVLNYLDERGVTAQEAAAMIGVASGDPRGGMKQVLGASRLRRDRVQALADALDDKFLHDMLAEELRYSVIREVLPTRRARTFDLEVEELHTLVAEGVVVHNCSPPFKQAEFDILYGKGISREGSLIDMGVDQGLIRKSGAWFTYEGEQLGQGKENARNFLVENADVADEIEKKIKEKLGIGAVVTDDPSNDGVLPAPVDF
SSB-PriA inh = blocks PriA binding to SSB C-terminal tail; AlphaScreen SSBct-PriA binding, biotinylated peptide; inhibition, % at 33 µM; 430,000 tested, 0.6% active; AID 1272365; in the data active means inhibition mostly above about 37%, no sharp cut-off; inactive means mostly below about 20%
CCHF vOTU inh-2 = confirmation of CCHF virus vOTU protease inhibitors; shares compounds with CCHF vOTU inh-1; Recombinant CCHFV vOTU, Pep-AMC fluorescence; 1,900 tested, 17% active; AID 686976; inhibition, % at 11.5 µM
Hits are given with their value. Most compounds without a hit are left out; they make up all but 1.7% or so of the library. Unless noted, no stated cut-off is given here; in the data, active means inhibition above about 30%; inactive means the rest.

What do the screens show for `O=C(CCc1ccc(F)c(Cl)c1)N1CC(S(=O)(=O)Cc2ccco2)C1`?
SSB-PriA inh: inactive

What do the screens show for `COC(=O)C1CC(OC)CN1C(=O)c1ccc(F)cc1Cl` (stereo not drawn)?
SSB-PriA inh: inactive

How did Cc1c(/C=N/NC(N)=O)c2ccccn2c1C(=O)c1ccncc1 do in these assays?
CCHF vOTU inh-1: 32; 3CLpro inhibitor: inactive; DUSP3 inh: inactive; RecA splice inh: inactive; SSB-PriA inh: inactive; CCHF vOTU inh-2: inactive

Results for COc1ccccc1C=NN=C(NN=Cc1ccccc1OC)NN=Cc1ccccc1OC ?
CCHF vOTU inh-1: 69; SSB-PriA inh: inactive; CCHF vOTU inh-2: inactive

Results for CCCCOc1ccc(C(=O)N/C(=C/C=C/c2ccccc2)C(=O)NC)cc1 ?
CCHF vOTU inh-1: 31; 3CLpro inhibitor: inactive; DUSP3 inh: inactive; SSB-PriA inh: inactive; CCHF vOTU inh-2: inactive

How did Cc1c(NC(=O)C(C)OC(=O)c2ccc([N+](=O)[O-])s2)c(=O)n(-c2ccccc2)n1C (stereo not drawn) do in these assays?
CCHF vOTU inh-1: 41.0; 3CLpro inhibitor: inactive; DUSP3 inh: inactive; SSB-PriA inh: inactive; CCHF vOTU inh-2: 45.1

Results for Cc1ccc(C=Nc2ccc(N(C)C)cc2)o1 ?
CCHF vOTU inh-1: 33.4; 3CLpro inhibitor: inactive; DUSP3 inh: inactive; RecA splice inh: inactive; SSB-PriA inh: inactive; CCHF vOTU inh-2: inactive

What do the screens show for `COc1cc(NC(=O)COC(=O)CNC(=O)C23CC4CC(CC(C4)C2)C3)cc(OC)c1`?
CCHF vOTU inh-1: inactive; SSB-PriA inh: inactive

Results for Cc1noc(C)c1CN1CCN(C(=O)c2c(F)cccc2Cl)CC1 ?
SSB-PriA inh: inactive

How did CC(C)(C)c1ccc(/C=N/Nc2nncn2N)cc1 do in these assays?
CCHF vOTU inh-1: 88.7; 3CLpro inhibitor: inactive; DUSP3 inh: inactive; RecA splice inh: inactive; CCHF vOTU inh-2: inactive

What do the screens show for `Cc1nn(C)c(C)c1S(=O)(=O)NCCc1csc2nc(-c3cccs3)nn12`?
SSB-PriA inh: inactive

What do the screens show for `COCCOc1ccc(C(F)(F)F)cc1NC(=O)CN1C(=O)NC(C)(c2ccc3c(c2)OCO3)C1=O` (stereo not drawn)?
CCHF vOTU inh-1: 31; RecA splice inh: inactive; SSB-PriA inh: inactive; CCHF vOTU inh-2: inactive

What do the screens show for `Cc1cccn2cc(COc3cccc([N+](=O)[O-])c3)nc12`?
CCHF vOTU inh-1: inactive; 3CLpro inhibitor: inactive; DUSP3 inh: inactive; RecA splice inh: inactive; SSB-PriA inh: inactive

How did C=CCN1C(=O)/C(=C/c2ccc(OC(C)=O)c(OCC)c2[N+](=O)[O-])SC1=S do in these assays?
CCHF vOTU inh-1: 30.2; 3CLpro inhibitor: inactive; DUSP3 inh: inactive; RecA splice inh: inactive; SSB-PriA inh: inactive; CCHF vOTU inh-2: 82.0

Results for CNc1oc(-c2ccccc2)nc1S(=O)(=O)c1ccc(C)cc1 ?
CCHF vOTU inh-1: 30; 3CLpro inhibitor: inactive; DUSP3 inh: inactive; RecA splice inh: inactive; SSB-PriA inh: inactive; CCHF vOTU inh-2: inactive

Results for C/C(=C\C(=O)c1ccccc1)Nc1ccc(O)cc1 ?
CCHF vOTU inh-1: 76; 3CLpro inhibitor: inactive; DUSP3 inh: inactive; RecA splice inh: inactive; CCHF vOTU inh-2: inactive

What do the screens show for `O=C(Nc1ccccc1C(=O)O)c1cccc(NC(=O)c2ccc(Br)o2)c1`?
CCHF vOTU inh-1: 30; 3CLpro inhibitor: inactive; DUSP3 inh: inactive; RecA splice inh: inactive; SSB-PriA inh: inactive; CCHF vOTU inh-2: inactive

What do the screens show for `Cc1ccccc1S(=O)(=O)Cc1ccc(C(=O)NCc2cccnc2)o1`?
CCHF vOTU inh-1: inactive; 3CLpro inhibitor: inactive; DUSP3 inh: inactive; RecA splice inh: inactive; SSB-PriA inh: inactive

What do the screens show for `COc1ccc(C)cc1NC(=O)CSc1cc(-c2ccccn2)nc(C)n1`?
SSB-PriA inh: inactive

Results for CCOC(=O)N1CCC(NC(=O)Cn2c(Nc3cccc(F)c3)nc(C)cc2=O)CC1 ?
SSB-PriA inh: inactive

What do the screens show for `O=C(c1cccs1)N1C[C@H](O)[C@@H](n2cc(C3CC3)nn2)C[C@@H]1c1ccccc1`?
CCHF vOTU inh-1: 30.5; CCHF vOTU inh-2: inactive

What do the screens show for `Cc1noc(NS(=O)(=O)c2ccc(NS(=O)(=O)c3ccc(Cl)cc3)cc2)c1C`?
CCHF vOTU inh-1: inactive; SSB-PriA inh: inactive

How did Cc1ccc(S(=O)(=O)Nc2ccc(Nc3nccn4c(-c5cccc(OC(F)(F)F)c5)cnc34)cc2)cc1 do in these assays?
CCHF vOTU inh-1: 30; CCHF vOTU inh-2: inactive

How did O=c1c(NCc2ccc(F)cc2)nccn1-c1ccc(Br)cc1 do in these assays?
SSB-PriA inh: inactive

How did Cc1nnc(NC(=O)CN2CCN(Cc3nc4ccccc4[nH]3)CC2)s1 do in these assays?
SSB-PriA inh: inactive

What do the screens show for `CCn1nc(NS(=O)(=O)c2ccccc2[N+](=O)[O-])c2cc3cccc(C)c3nc21`?
CCHF vOTU inh-1: 32.4; 3CLpro inhibitor: inactive; DUSP3 inh: inactive; RecA splice inh: inactive; SSB-PriA inh: inactive; CCHF vOTU inh-2: inactive

How did CCCCCCCCN1C(=O)[C@@H](CC(=O)N2CCN(C(=O)C3CC3)CC2)C[C@@]2(C(=O)OC)C1=C[C@H](C1CCCC1)O[C@@H]2C do in these assays?
CCHF vOTU inh-1: 33; CCHF vOTU inh-2: inactive

Results for CN(C)CCCN(C(=O)c1cc2ccccc2oc1=O)c1nc2ccc(F)cc2s1 ?
CCHF vOTU inh-1: inactive; 3CLpro inhibitor: inactive; DUSP3 inh: inactive; RecA splice inh: inactive; SSB-PriA inh: inactive

What do the screens show for `CCCCCCCCN1C(=O)[C@@H](CC(=O)N2CCCCC2)C[C@@]2(C(=O)OC)C1=C[C@H](C(C)C)O[C@@H]2C1CC1`?
CCHF vOTU inh-1: 31.6; CCHF vOTU inh-2: inactive

What do the screens show for `Cc1cc(NC(=O)COc2ccccc2)n(-c2ccccc2)n1`?
CCHF vOTU inh-1: inactive; 3CLpro inhibitor: inactive; DUSP3 inh: inactive; RecA splice inh: inactive; SSB-PriA inh: inactive

What do the screens show for `CC(=O)Oc1ccc2c(=O)oc(-c3ccccc3)nc2c1`?
CCHF vOTU inh-1: inactive; 3CLpro inhibitor: inactive; DUSP3 inh: inactive; RecA splice inh: inactive; SSB-PriA inh: inactive

What do the screens show for `C=CC[C@@H](Cc1ccc(F)cc1)C(=O)OC[C@H]1CCCN1C(=O)[C@@H](CC=C)CC(=O)N(CCO)Cc1ccccc1`?
CCHF vOTU inh-1: 31.0; SSB-PriA inh: inactive; CCHF vOTU inh-2: inactive

What do the screens show for `C=CCC[C@@H](Cc1ccc(F)cc1)C(=O)OC[C@H](C)NC(=O)[C@@H](CC=C)CC(=O)N(CCO)Cc1ccccc1`?
CCHF vOTU inh-1: 31.6; SSB-PriA inh: inactive; CCHF vOTU inh-2: inactive

What do the screens show for `Cc1cc2c(C(C)C)c(O)c(O)c(C=O)c2c(O)c1-c1c(C)cc2c(C(C)C)c(O)c(O)c(C=O)c2c1O`?
CCHF vOTU inh-1: 63.3; 3CLpro inhibitor: inactive; DUSP3 inh: inactive; RecA splice inh: inactive; CCHF vOTU inh-2: 31.0

What do the screens show for `CN=c1sc2c(n1C)C(=O)c1ccccc1C2=O`?
CCHF vOTU inh-1: 80; SSB-PriA inh: inactive; CCHF vOTU inh-2: 79
